From PubChem
Most compounds without a hit are left out; they make up all but 8.1% or so of the library.
MCF10A rereplic = DNA re-replication induction in MCF 10a cells; MCF 10A DNA re-replication, Hoechst nuclear intensity, 48 h; Potency, µM (series often up to 46.1 µM), most hits filed as activators; actives 2.9% (n = 350,000); note: nearly all actives have a fitted effect of over 50% in size
ELG1 DNA repair = blocks ELG1-dependent DNA repair in HEK293T cells; HEK293T ELG1-luciferase reporter, luminescence, 16 h; DNA damage induced by 5-fluorouridine; Potency, µM (doses to about 46.1 µM), most hits filed as inhibitors; actives 2.3% (n = 330,000); AID 504467; note: nearly all actives have a fitted effect of over 55% in size
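HEK293T cells expressing luciferase-tagged ELG1 (2,000/well) received 5-Fluorouridine plus compound or DMSO for 16 hr at 37 °C. Luciferase was read by ONE-Glo luminescence after 30 min at room temperature.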
SW480 rerep = DNA re-replication induction in SW480 cells; SW480 DNA re-replication, Hoechst DNA content imaging, 48 h; AID 624297; Potency, µM (titrated, usually from 46.1 µM), usual class: activators; actives 1.8% (n = 340,000); note: nearly all actives have a fitted effect of over 55% in size
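Quantitative HTS format with DMSO vehicle controls; 48 hr drug incubation at 37 C, then 40 min Hoechst staining and scanning imager measurement at 405 nm excitation.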
KB-3-1 tox = KB-3-1 parental cell cytotoxicity; KB-3-1 viability, CellTiter-Glo ATP luminescence, 72 h; AID 1347075; Potency, µM (highest dose often 46.1 µM), hits mostly cytotoxic; actives 1.4% (n = 400,000); note: nearly all actives have a fitted effect of over 60% in size
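Cytotoxicity measured as CellTiter-Glo luminescence after 72 h at 37 C. Compound titrations were pinned onto drug-naive KB-3-1 parental adenocarcinoma cells grown in DMEM with 10% FBS, and normalized data fitted to concentration-response curves.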
KB-V1 MDR tox = KB-V1 MDR subline cytotoxicity | KB-V1 MDR cells viability, CellTiter-Glo, 72 h | Potency, µM (highest dose often 46.1 µM), usual class: cytotoxic | actives 3.4% (n = 400,000) | AID 1347076; note: nearly all actives have a fitted effect of over 60% in size
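qHTS viability screen in drug-selected KB-V1 MDR cells: 72 h compound treatment at 37 degrees C, ATP luminescence end point.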
Each line names hits and unclear results; the compound was inactive in the other large screens. Calls come from the whole dose curve; as a rule, active = well fitted curve in the direction sought with a large enough effect; inconclusive = small, poorly fitted or top-dose-only effect, or another doubt; inactive = no such curve, though single readings can be large; an effect the other way counts as inactive or inconclusive.

COc1ccc(-c2cnc3c(NC=O)cc(-c4cccc(NS(C)(=O)=O)c4)cn23)cc1OC	KB-3-1 tox inconclusive (no result: MCF10A rereplic, ELG1 DNA repair, SW480 rerep)
COC(=O)c1oc2ccc(OC)cc2c1N	ELG1 DNA repair inconclusive
CCS(=O)(=O)N1CCC(C(=O)NC2CCCCC2)CC1	MCF10A rereplic inconclusive
COc1ccc(NC(=O)N(C2CCCCC2)C(C)c2ccco2)c(OC)c1 (stereo unspecified)	MCF10A rereplic inconclusive, KB-V1 MDR tox inconclusive
OCCNc1nc(N2CCN(c3ccccc3)CC2)nc2ccccc12	MCF10A rereplic 7.3µM
O=c1[nH]c(/C=C/c2ccc(OC(F)F)cc2)nc2c1cnn2-c1ccccc1	MCF10A rereplic 15µM, ELG1 DNA repair inconclusive, SW480 rerep 9.2µM
O=C(Nc1ccccc1Br)c1ccc(OC(=S)N2CCOCC2)cc1	none
CCOc1ccccc1NC(=O)c1cccc2c1C(=O)N(C1CCCCC1)C2	ELG1 DNA repair inconclusive
Cc1cc(NC(=O)CCSc2nc(-c3ccco3)cc(C(F)(F)F)n2)n(-c2ccccc2)n1	ELG1 DNA repair 26µM
CC1Cc2cc(S(=O)(=O)NCCc3ccccc3)ccc2N1C(=O)C1CC1 (stereo unspecified)	MCF10A rereplic inconclusive
C[C@H](CO)N1C[C@H](C)[C@@H](CN(C)C(=O)Nc2ccc3c(c2)OCO3)Oc2c(NC(=O)Nc3ccc(C(F)(F)F)cc3)cccc2C1=O	ELG1 DNA repair 10µM, KB-V1 MDR tox inconclusive
COc1ccc(C(C(=O)NCCC(C)C)N(CCN2CCOCC2)C(=O)Cn2nnc3ccccc32)c(OC)c1 (stereo unspecified)	none
COc1ccc(NC(=O)C(OC(=O)Cn2cnc3c2c(=O)n(C)c(=O)n3C)c2ccccc2)cc1Cl (stereo unspecified)	none (no result: ELG1 DNA repair)
CN1CCC2(CC1)N=C(c1ccc(F)cc1)C(=S)N2C(=O)c1ccc(C(C)(C)C)cc1	MCF10A rereplic 8.2µM, KB-3-1 tox inconclusive, KB-V1 MDR tox inconclusive
COc1ccc(NC(=O)NNC(=O)c2ccc3ccccc3c2O)c(OC)c1	KB-V1 MDR tox inconclusive
COc1ccc(C2=NN(C(C#N)c3ccc(OC)cc3)C(c3ccccc3)C2)cc1 (stereo unspecified)	MCF10A rereplic inconclusive, ELG1 DNA repair inconclusive, KB-3-1 tox 23.1µM, KB-V1 MDR tox 6.51µM
O=C(NCc1ccc(F)cc1)c1nnc(Cc2cccc(F)c2)o1	none (no result: MCF10A rereplic, ELG1 DNA repair, SW480 rerep)
CC(C)(C)OC(=O)C[C@@H]1C/C=C\C[C@@H](CC(=O)NCCO)C(=O)NCCOC1=O	ELG1 DNA repair inconclusive
CC(=O)N(CCc1ccccc1C)Cc1cc2ccc(C)cc2[nH]c1=O	MCF10A rereplic inconclusive, ELG1 DNA repair 16.4µM
O=[N+]([O-])c1ccc(N2CCNCC2)cc1Sc1nc2ccccc2[nH]1	SW480 rerep 16µM, KB-3-1 tox inconclusive
Cc1ccc(NC(=O)COC(=O)c2ccccc2Cl)cc1S(=O)(=O)N(C)C	none
O=C1c2ccccc2C(Nc2ccc(S(=O)(=O)N3CCCCC3)cc2)N1Cc1ccco1 (stereo unspecified)	none
CCC(C)NC(=O)C1CCC(CNS(=O)(=O)c2ccc3c(c2)CC(C)N3C(C)=O)CC1 (stereo unspecified)	SW480 rerep inconclusive
CCCC(=O)Nc1ccccc1OCc1cc(=O)n2cc(C)ccc2n1	none (no result: MCF10A rereplic, ELG1 DNA repair, SW480 rerep)
CC(C)N1C(=O)C(Cc2nc3ccccc3c(=O)n2-c2ccccc2)c2ccccc21 (stereo unspecified)	none
Nc1c(C(=O)N2CCCC2)sc2nc(-c3ccccc3)ccc12	MCF10A rereplic 18.4µM, ELG1 DNA repair inconclusive, SW480 rerep 18.4µM
Cc1ccc2nc(/C(C#N)=C/c3cn[nH]c3-c3ccc(F)cc3)[nH]c2c1	MCF10A rereplic 13µM, ELG1 DNA repair inconclusive, SW480 rerep inconclusive, KB-3-1 tox inconclusive, KB-V1 MDR tox inconclusive
COc1ccc(NC(=O)Nc2nnc(-c3cccs3)s2)cc1	ELG1 DNA repair inconclusive
CC1(C)CC(=O)C2=C(C1)OC(N)=C(C#N)C2C#Cc1ccccc1 (stereo unspecified)	MCF10A rereplic 8.9µM, SW480 rerep inconclusive
O=Nc1nc2ncccn2c1-c1ccccc1	MCF10A rereplic 13µM, SW480 rerep 9.2µM, KB-V1 MDR tox inconclusive (no result: ELG1 DNA repair)
Cc1ccc(C(=O)NNC(=O)CNc2cccc(Cl)c2)cc1	none
COc1ccc(NC(=O)[C@@H]2CC=C[C@@H]3CCN(Cc4ccccc4)C(=O)[C@@H]32)cc1	KB-V1 MDR tox inconclusive (no result: ELG1 DNA repair)
CCN(CC)CCCN(C(=O)c1ccco1)c1nc(-c2ccc(Cl)cc2)cs1	SW480 rerep inconclusive
CC(C)(C)c1ccc(C(=O)NCC2CCCN2S(=O)(=O)c2ccccc2)cc1 (stereo unspecified)	MCF10A rereplic inconclusive, SW480 rerep inconclusive, KB-3-1 tox inconclusive, KB-V1 MDR tox inconclusive
COc1cc(C(=O)OCC(=O)N2CCN(S(=O)(=O)c3ccc(C)cc3C)CC2)c([N+](=O)[O-])cc1OC	KB-V1 MDR tox 9.2µM (no result: ELG1 DNA repair)
C=CCN=C1SCC(=O)N1S(=O)(=O)c1ccc(C)cc1	none
Cn1c(=O)c2ccccc2n(CC(=O)NC2CCCCC2)c1=O	none
Cc1cc(C)cc(NC(=O)c2ccc(Cn3nc(C)c(Cl)c3C)o2)c1	MCF10A rereplic inconclusive, ELG1 DNA repair 21µM
c1cnc2nc3c4ccccc4c4ccccc4c3nc2c1	MCF10A rereplic 10.3µM, SW480 rerep 23.1µM (no result: ELG1 DNA repair)
C=CCN1C(=O)/C(=C2/Sc3ccccc3N2CC)SC1=S	MCF10A rereplic inconclusive, SW480 rerep inconclusive
CC(C)c1ccccc1-n1c(SCC(=O)N2CCN(c3ccccc3)CC2)nnc1-c1cccnc1	KB-3-1 tox inconclusive
Cc1nc2ccccn2c1C(=O)NCc1ccc2c(c1)OCO2	ELG1 DNA repair 16µM, KB-V1 MDR tox 16µM
OCCN1CCN(CC/C=C2/c3ccccc3Sc3ccc(Cl)cc32)CC1	MCF10A rereplic 4.61µM
COc1ccc(S(=O)(=O)Nc2cc3c4c(c2)CC(=O)N4CCC3)cc1	none
CC(=O)NC1=NN(C(C)=O)C(C)(c2cccs2)S1 (stereo unspecified)	MCF10A rereplic 1.3µM, SW480 rerep 12µM, KB-3-1 tox inconclusive
CCc1ccc(Nc2nnc(SCC(=O)NC(=O)c3cccn3C)s2)cc1	MCF10A rereplic 18.4µM, ELG1 DNA repair inconclusive, SW480 rerep inconclusive, KB-3-1 tox inconclusive, KB-V1 MDR tox inconclusive
CC(=O)Nc1cccc(-c2ccnc3c2CC(C(=O)NCc2ccc(F)c(F)c2)O3)c1 (stereo unspecified)	KB-3-1 tox 7.31µM, KB-V1 MDR tox inconclusive (no result: MCF10A rereplic, ELG1 DNA repair, SW480 rerep)
C=CCn1c(SCc2nc3c(c(=O)[nH]c(=O)n3CCCC)n2CCC)nnc1-c1ccccc1	ELG1 DNA repair 18µM
COc1cccc(C2CC(c3cccs3)=NN2C(=O)CCC(=O)O)c1OC (stereo unspecified)	none
